Data on twelve compounds can be found in PubChem BioAssay (EPA / NIEHS).

Experiment [1] concerns the target human RAR-related Orphan Receptor beta (RORb), RORB (gene 6096) (UniProt Q92753). In words: ATG_RORb_TRANS: Attagene TRANS-FACTORIAL HepG2 Assay for human RAR-related Orphan Receptor beta (RORb) (AID 2283010; active = hit-call score of the fitted dose curve at least 0.9, where 1 is the maximum). Put shortly: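 HepG2 cells were transiently transfected with multiplexed GAL4-UAS reporter units expressing chimeric nuclear receptor–GAL4 proteins, then dosed for 24 h. Reporter mRNA was quantified by RT-PCR with fluorescent labelling and capillary electrophoresis; gain of signal was fitted relative to DMSO.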

For experiment [2], the target named is Retinoic acid receptor RXR-alpha (Homo sapiens) (UniProt P19793). In words: ATG_RXRa_TRANS: Attagene TRANS-FACTORIAL HepG2 Assay for human Retinoid X Receptor alpha (RXRa) (AID 2283012; active = hit-call score of the fitted dose curve at least 0.9, where 1 is the maximum). Put shortly:
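HepG2 cells transiently transfected with multiplexed GAL4-UAS reporter units and chimeric NR-GAL4 fusions, dosed 24 h. Reporter mRNA measured by RT-PCR, FAM labelling, HpaI digestion and capillary electrophoresis; gain-of-signal fitted relative to DMSO baseline.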

The target of experiment [3] is human Thyroid Receptor alpha (THRa1), THRA (gene 7067) (UniProt P10827). The experiment in a line: ATG_THRa1_TRANS: Attagene TRANS-FACTORIAL HepG2 Assay for human Thyroid Receptor alpha (THRa1) (AID 2283014; active = hit-call score of the fitted dose curve at least 0.9, where 1 is the maximum). Put shortly:
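HepG2 cells transiently transfected with multiplexed GAL4-UAS reporter units for exogenous chimeric THRa1-Gal4; reporter mRNA measured 24 h after dosing by RT-PCR, 6-FAM labelling, HpaI digestion and capillary electrophoresis. Gain-of-signal fitted versus DMSO baseline.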

Read-out in experiment [4]: E-selectin (Homo sapiens) (UniProt P16581)
In words: BSK_3C_Eselectin: BioMAP Diversity Plus: 3C Assay for Eselectin Biomarker Activity (AID 2283015).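 For outcome: cell surface E-selectin protein quantified by ELISA 24 h after dosing.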 The following applies: primary human endothelial cells (HUVEC); actives raise or lower the signal. Put shortly: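 Primary human umbilical vein endothelial cells (3C system) were dosed with chemical and cell-surface E-selectin measured by ELISA 24 h later. Bidirectional curve fitting used DMSO as negative control and baseline.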

Read-out in experiment [5]: Interleukin-1 alpha (IL1a), IL1A (gene 3552)
In words: BSK_BE3C_IL1a: BioMAP Diversity Plus: BE3C Assay for Interleukin-1 alpha (IL1a) Biomarker Activity (AID 2283016). The following applies: primary human bronchial epithelial cells; actives raise or lower the signal. Put shortly:
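Human primary bronchial epithelial cells (BE3C system) were dosed with compound and IL-1a measured by ELISA 24 h later. Activity was fitted bidirectionally against DMSO baseline; cytotoxicity was tracked in parallel cultures by SRB total-protein staining.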

Read-out in experiment [6]: Monocyte Chemoattractant Protein-1 (MCP1), CCL2 (gene 6347)
The experiment in a line: BSK_3C_MCP1: BioMAP Diversity Plus: 3C Assay for Monocyte Chemoattractant Protein-1 (MCP1) Biomarker Activity (AID 2283017). The following applies: primary human endothelial cells (HUVEC); actives raise or lower the signal. Put shortly:
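Primary human umbilical vein endothelial cells (3C system) were exposed to test chemical for 24 h, after which MCP-1 was quantified by ELISA. Activity was fitted bidirectionally against DMSO as negative control and baseline.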

Read-out in experiment [7]: Monocyte Chemoattractant Protein-1 (MCP1), CCL2 (gene 6347)
In words: BSK_4H_MCP1: BioMAP Diversity Plus: 4H Assay for Monocyte Chemoattractant Protein-1 (MCP1) Biomarker Activity (AID 2283018). The settings on record: primary human endothelial cells (HUVEC); actives raise or lower the signal. Put shortly: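 Human umbilical vein endothelial cells (4H system) dosed with chemical; MCP-1 measured by ELISA 24 h after dosing. Bidirectional curve fitting against DMSO negative control as baseline; parallel SRB total-protein staining tracks overt cytotoxicity.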

Read-out in experiment [8]: Human Leukocyte Antigen - DR isotype (HLADR), HLA-DRA (gene 3122)
The experiment in a line: BSK_3C_HLADR: BioMAP Diversity Plus: 3C Assay for Human Leukocyte Antigen - DR isotype (HLADR) Biomarker Activity (AID 2283019). The settings on record: primary human endothelial cells (HUVEC); actives raise or lower the signal. Put shortly: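 Primary human umbilical vein endothelial cells (3C system) were dosed with compound and cell-surface HLA-DR was quantified by ELISA at 24 h. Activity was fitted bidirectionally against DMSO as negative control and baseline.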

Read-out in experiment [9]: Interleukin-8 (IL8), CXCL8 (gene 3576)
In words: BSK_3C_IL8: BioMAP Diversity Plus: 3C Assay for Interleukin-8 (IL8) Biomarker Activity (AID 2283020). The settings on record: primary human endothelial cells (HUVEC); actives raise or lower the signal. Put shortly: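 Primary human umbilical vein endothelial cells (3C system) were exposed to test chemical for 24 h, then IL-8 was quantified by ELISA. Responses were fitted bidirectionally against DMSO vehicle as baseline.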

Read-out in experiment [10]: Monokine induced gamma interferon (MIG), CXCL9 (gene 4283)
In words: BSK_3C_MIG: BioMAP Diversity Plus: 3C Assay for Monokine induced gamma interferon (MIG) Biomarker Activity (AID 2283021). The following applies: primary human endothelial cells (HUVEC); actives raise or lower the signal. Put shortly: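 Primary human umbilical vein endothelial cells in the 3C system were exposed to chemical for 24 h, after which MIG was quantified by ELISA. Activity was fitted bidirectionally against DMSO as negative control and baseline.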

In experiment [11] the target is human Vitamin D Receptor (VDR), VDR (gene 7421) (UniProt P11473). In words: ATG_VDR_TRANS: Attagene TRANS-FACTORIAL HepG2 Assay for human Vitamin D Receptor (VDR) (AID 2283022; active = hit-call score of the fitted dose curve at least 0.9, where 1 is the maximum). Put shortly:
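HepG2 cells were transiently transfected with multiple GAL4-UAS reporter units, so signal reflects exogenous chimeric receptor-Gal4 activity. After 24 h compound exposure, reporter mRNA was measured by RT-PCR, fluorescent labelling and capillary electrophoresis, fitted for gain of signal versus DMSO.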

The nature of experiment [12]: BSK_3C_SRB: Viability Assessment in the BioMAP Diversity Plus: 3C Assay (AID 2283023).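 Note: fitted both ways against DMSO so a hit may be signal rise or drop.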 The settings on record: primary human endothelial cells (HUVEC). Put shortly: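 Primary human umbilical vein endothelial cells in the 3C system were read 24 h after compound dosing. Total protein was stained with 0.1% sulforhodamine B after 10% TCA fixation and read at 560 nm, with bidirectional fitting against DMSO as baseline.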

Read-out in experiment [13]: Matrix Metallopeptidase 1 (MMP1), MMP1 (gene 4312)
The experiment in a line: BSK_BE3C_MMP1: BioMAP Diversity Plus: BE3C Assay for Matrix Metallopeptidase 1 (MMP1) Biomarker Activity (AID 2283024). The following applies: primary human bronchial epithelial cells; actives raise or lower the signal. Put shortly: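 Primary human bronchial epithelial cells were dosed with test chemicals, and MMP1 levels were measured by ELISA 24 h later. Data were fitted bidirectionally against DMSO as the negative control and activity baseline.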

Read-out in experiment [14]: Pselectin, SELP (gene 6403)
The experiment in a line: BSK_4H_Pselectin: BioMAP Diversity Plus: 4H Assay for Pselectin Biomarker Activity (AID 2283026). The following applies: primary human endothelial cells (HUVEC); actives raise or lower the signal. Put shortly:
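Primary human umbilical vein endothelial cells were exposed to test chemical for 24 h, then cell-surface P-selectin was quantified by ELISA. Activity was fitted bidirectionally against DMSO as negative control and baseline.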

Experiment [15] can be described thus: BSK_4H_SRB: Viability Assessment in the BioMAP Diversity Plus: 4H Assay (AID 2283027).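 For AC50: curves fitted both ways versus DMSO so AC50 may be loss or gain.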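 Note: cells exposed to compound for 24 h before staining.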 The settings on record: primary human endothelial cells (HUVEC). Put shortly: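 Human umbilical vein endothelial cells were dosed with chemical and, after 24 h, fixed with 10% TCA, stained with 0.1% sulforhodamine B, and read at 560 nm to give total protein as a cytotoxicity measure. Bidirectional fitting relative to DMSO control.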

Read-out in experiment [16]: Thrombomodulin, THBD (gene 7056)
The experiment in a line: BSK_3C_Thrombomodulin: BioMAP Diversity Plus: 3C Assay for Thrombomodulin Biomarker Activity (AID 2283029). The following applies: primary human endothelial cells (HUVEC); actives raise or lower the signal. Put shortly: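 Primary human umbilical vein endothelial cells (3C system) were exposed to chemical for 24 h, then thrombomodulin levels were measured by ELISA. Activity was fitted bidirectionally against the DMSO negative control as baseline.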

Read-out in experiment [17]: Urokinase-type plasminogen activator receptor (uPAR), PLAUR (gene 5329)
The experiment in a line: BSK_4H_uPAR: BioMAP Diversity Plus: 4H Assay for Urokinase-type plasminogen activator receptor (uPAR) Biomarker Activity (AID 2283030). The settings on record: primary human endothelial cells (HUVEC); actives raise or lower the signal. Put shortly: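 Primary human umbilical vein endothelial cells were exposed to chemical for 24 h before cell-surface uPAR was quantified by ELISA. Activity was fitted bidirectionally against the DMSO negative control baseline.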

The target of experiment [18] is human RAR-related Orphan Receptor gamma (RORg), RORC (gene 6097) (UniProt P51449). In words: ATG_RORg_TRANS: Attagene TRANS-FACTORIAL HepG2 Assay for human RAR-related Orphan Receptor gamma (RORg) (AID 2283011; active = hit-call score of the fitted dose curve at least 0.9, where 1 is the maximum). Put shortly:
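Readout: reporter transcript induction (RT-PCR, fluorescent primer extension, capillary electrophoresis) after 24 h compound exposure of transiently transfected HepG2 cells carrying a RORg-Gal4 chimera and GAL4-UAS reporters; DMSO served as baseline, with increasing signal fitted.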

Experiment [19] has as its target human Retinoid X Receptor beta (RXRb), RXRB (gene 6257) (UniProt P28702). In words: ATG_RXRb_TRANS: Attagene TRANS-FACTORIAL HepG2 Assay for human Retinoid X Receptor beta (RXRb) (AID 2283013; active = hit-call score of the fitted dose curve at least 0.9, where 1 is the maximum). Put shortly: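 HepG2 cells transiently transfected with multiplexed reporter units driven by GAL4-UAS and exogenous chimeric NR-Gal4 proteins; treated 24 h. Reporter mRNA measured by RT-PCR, 6-FAM labelling and capillary electrophoresis; gain-of-signal fitted versus DMSO baseline.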

Experiment [20] in a line: BSK_BE3C_SRB: Viability Assessment in the BioMAP Diversity Plus: BE3C Assay (AID 2283028).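 For AC50: fitted both ways so AC50 may mark signal gain or loss versus DMSO.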 The following applies: primary human bronchial epithelial cells. Put shortly: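 Human primary bronchial epithelial cells were exposed to test chemicals for 24 h. Total protein in parallel cultures was then measured by staining with 0.1% sulforhodamine B after 10% TCA fixation, with absorbance read at 560 nm. Activity was fitted bidirectionally against DMSO.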

The structures appear in SMILES notation. Inconclusive results are not listed. The source holds several records for some structures; these can differ, active in one and inactive in another. Active and inactive are the calls of the source. Rule for the calls, unless noted: active = hit-call score of the fitted dose curve at least 0.9, where 1 is the maximum; inactive = score below 0.9.

human RAR-related Orphan Receptor gamma (RORg), RORC (gene 6097), sequence (P51449 whole entry, looked up, the tested form may be a part): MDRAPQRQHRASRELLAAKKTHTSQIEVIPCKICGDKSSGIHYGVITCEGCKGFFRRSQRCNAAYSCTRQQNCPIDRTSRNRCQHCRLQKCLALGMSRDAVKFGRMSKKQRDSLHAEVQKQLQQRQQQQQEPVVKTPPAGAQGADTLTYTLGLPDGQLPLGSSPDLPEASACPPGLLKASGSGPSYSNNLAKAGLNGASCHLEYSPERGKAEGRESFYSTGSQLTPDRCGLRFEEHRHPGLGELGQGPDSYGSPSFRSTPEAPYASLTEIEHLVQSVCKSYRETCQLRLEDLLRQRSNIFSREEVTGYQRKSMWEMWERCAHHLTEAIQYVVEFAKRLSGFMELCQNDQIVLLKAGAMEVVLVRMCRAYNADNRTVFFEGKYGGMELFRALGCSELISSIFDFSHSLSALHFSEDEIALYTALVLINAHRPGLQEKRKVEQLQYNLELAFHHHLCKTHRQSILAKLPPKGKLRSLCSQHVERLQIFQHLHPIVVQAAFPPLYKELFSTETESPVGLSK
Retinoic acid receptor RXR-alpha (Homo sapiens), sequence (P19793 whole entry, looked up, the tested form may be a part): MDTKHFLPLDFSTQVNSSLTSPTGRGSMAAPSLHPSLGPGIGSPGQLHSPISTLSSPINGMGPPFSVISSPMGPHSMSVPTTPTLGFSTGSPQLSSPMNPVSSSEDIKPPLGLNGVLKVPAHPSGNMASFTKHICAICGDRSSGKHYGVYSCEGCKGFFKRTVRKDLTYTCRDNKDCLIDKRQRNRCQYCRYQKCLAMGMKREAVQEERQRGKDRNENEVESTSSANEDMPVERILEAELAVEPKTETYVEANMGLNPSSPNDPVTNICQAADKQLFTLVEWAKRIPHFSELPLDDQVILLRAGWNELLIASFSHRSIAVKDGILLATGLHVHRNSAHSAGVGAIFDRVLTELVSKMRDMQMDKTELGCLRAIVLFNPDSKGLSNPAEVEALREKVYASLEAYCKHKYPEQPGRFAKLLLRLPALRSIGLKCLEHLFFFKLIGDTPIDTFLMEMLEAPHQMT
human Thyroid Receptor alpha (THRa1), THRA (gene 7067), sequence (P10827 whole entry, looked up, the tested form may be a part): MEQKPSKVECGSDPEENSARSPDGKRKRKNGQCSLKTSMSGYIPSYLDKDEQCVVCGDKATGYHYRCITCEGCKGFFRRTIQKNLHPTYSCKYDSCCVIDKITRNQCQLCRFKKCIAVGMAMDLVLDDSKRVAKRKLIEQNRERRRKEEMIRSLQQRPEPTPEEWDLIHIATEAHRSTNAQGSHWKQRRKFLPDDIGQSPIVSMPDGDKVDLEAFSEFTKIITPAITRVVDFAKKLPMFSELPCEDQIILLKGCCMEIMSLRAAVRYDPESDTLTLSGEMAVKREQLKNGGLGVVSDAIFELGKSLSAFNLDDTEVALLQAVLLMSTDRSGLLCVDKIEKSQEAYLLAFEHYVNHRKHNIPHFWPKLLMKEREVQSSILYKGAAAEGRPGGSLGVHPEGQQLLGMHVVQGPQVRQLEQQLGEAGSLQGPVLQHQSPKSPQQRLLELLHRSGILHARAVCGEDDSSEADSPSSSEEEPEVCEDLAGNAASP
human Retinoid X Receptor beta (RXRb), RXRB (gene 6257), sequence (P28702 whole entry, looked up, the tested form may be a part): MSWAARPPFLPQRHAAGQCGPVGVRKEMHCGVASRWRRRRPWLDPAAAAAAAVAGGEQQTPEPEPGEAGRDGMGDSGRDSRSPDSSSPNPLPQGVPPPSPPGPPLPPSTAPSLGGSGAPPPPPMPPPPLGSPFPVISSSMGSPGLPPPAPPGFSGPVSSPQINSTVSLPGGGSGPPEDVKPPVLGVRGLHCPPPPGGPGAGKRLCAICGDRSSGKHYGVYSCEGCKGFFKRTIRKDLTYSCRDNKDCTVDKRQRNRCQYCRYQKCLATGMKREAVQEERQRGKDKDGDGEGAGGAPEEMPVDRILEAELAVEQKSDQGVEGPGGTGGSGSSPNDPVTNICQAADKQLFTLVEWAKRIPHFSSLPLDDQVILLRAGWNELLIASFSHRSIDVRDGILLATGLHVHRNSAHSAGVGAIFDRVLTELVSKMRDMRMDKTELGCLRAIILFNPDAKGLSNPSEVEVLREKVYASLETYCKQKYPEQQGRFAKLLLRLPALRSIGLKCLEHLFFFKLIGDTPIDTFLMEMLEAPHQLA
human RAR-related Orphan Receptor beta (RORb), RORB (gene 6096), sequence (Q92753 whole entry, looked up, the tested form may be a part): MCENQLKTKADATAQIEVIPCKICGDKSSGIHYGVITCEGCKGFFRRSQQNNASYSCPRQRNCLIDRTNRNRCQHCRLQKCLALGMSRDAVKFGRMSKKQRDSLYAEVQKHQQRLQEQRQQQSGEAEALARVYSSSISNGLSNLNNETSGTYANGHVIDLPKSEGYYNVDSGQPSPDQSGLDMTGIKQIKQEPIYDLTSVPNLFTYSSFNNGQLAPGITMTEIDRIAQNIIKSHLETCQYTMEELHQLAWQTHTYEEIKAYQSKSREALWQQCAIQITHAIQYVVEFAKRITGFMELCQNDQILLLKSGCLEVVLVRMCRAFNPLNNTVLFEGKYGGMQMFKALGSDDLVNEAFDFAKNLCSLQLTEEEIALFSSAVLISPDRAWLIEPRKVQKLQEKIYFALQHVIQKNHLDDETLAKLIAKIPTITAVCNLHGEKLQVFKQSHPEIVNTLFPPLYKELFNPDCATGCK
E-selectin (Homo sapiens), sequence (P16581 whole entry, looked up): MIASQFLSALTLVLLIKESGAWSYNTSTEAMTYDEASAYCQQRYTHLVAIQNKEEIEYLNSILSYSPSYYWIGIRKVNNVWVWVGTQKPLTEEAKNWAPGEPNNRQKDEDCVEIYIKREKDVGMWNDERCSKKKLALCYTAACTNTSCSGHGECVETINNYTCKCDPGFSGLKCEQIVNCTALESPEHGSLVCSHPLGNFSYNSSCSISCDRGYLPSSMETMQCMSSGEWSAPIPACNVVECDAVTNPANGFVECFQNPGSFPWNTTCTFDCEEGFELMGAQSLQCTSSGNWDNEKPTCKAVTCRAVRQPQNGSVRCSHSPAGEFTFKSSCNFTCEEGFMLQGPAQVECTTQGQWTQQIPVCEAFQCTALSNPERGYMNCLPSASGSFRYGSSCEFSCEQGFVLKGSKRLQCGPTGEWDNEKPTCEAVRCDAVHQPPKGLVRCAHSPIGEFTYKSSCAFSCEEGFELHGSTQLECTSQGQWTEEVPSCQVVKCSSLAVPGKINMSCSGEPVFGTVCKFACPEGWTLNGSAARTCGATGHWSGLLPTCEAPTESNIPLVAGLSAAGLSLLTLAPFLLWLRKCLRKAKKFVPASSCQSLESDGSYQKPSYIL
human Vitamin D Receptor (VDR), VDR (gene 7421), sequence (P11473 whole entry, looked up, the tested form may be a part): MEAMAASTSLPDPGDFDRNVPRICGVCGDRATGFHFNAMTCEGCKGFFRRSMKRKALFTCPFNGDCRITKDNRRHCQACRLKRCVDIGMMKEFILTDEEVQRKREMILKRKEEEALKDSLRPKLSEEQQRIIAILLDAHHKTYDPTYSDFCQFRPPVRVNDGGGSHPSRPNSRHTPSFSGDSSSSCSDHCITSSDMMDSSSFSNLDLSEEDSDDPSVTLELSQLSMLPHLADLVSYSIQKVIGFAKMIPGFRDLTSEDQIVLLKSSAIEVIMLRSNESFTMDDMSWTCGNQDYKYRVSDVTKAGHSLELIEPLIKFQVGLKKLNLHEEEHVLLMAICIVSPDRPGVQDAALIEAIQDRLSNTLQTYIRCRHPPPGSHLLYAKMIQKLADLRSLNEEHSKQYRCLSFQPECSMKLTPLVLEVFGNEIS

With `OCC(O)CC(F)(F)C(F)(F)C(F)(F)C(F)(F)C(F)(F)C(F)(F)C(F)(F)C(F)(F)F` (configuration not stated), the compound was called inactive in experiment [1], in experiment [2], in experiment [3], in experiment [4], in [5] and in [6]. Besides, the outcome in experiment [7], in experiment [8], in experiment [9], in experiment [10], in experiment [11] and in experiment [12] was inactive. Also, the outcome in experiment [13], in experiment [14], in [15], in [16] and in experiment [17] was inactive.

In the case of `CC(=O)CCC(C)C`, in experiment [18], the compound was called inactive.

For `CC(C)CCCC(C)CCO` (configuration not stated), the outcome in [18], in experiment [2], in experiment [19], in experiment [9], in experiment [11] and in [13] was inactive. Besides, the outcome in experiment [16] and in [17] was inactive. Also, the AC50 in [4] was 36.8 µM (active); in experiment [5], 30.6 µM (active); in [6], 30.2 µM (active); in [7] it was 35.3 µM (active); in experiment [8], 29.9 µM (active); in [12], 33.8 µM (active). The half-maximal activity concentration (AC50) in experiment [14] is 31.2 µM (active); in [15], 28.8 µM (active); in experiment [20], 7.28 µM (active).

Regarding `O=S(=O)(OCC(F)(F)F)C(F)(F)C(F)(F)C(F)(F)C(F)(F)F`, the compound was called inactive in [18], in experiment [2], in experiment [19], in experiment [4], in experiment [5] and in experiment [6]. Further, the outcome in [7], in experiment [8], in experiment [9], in experiment [11], in [12] and in experiment [13] was inactive. Further, the result in experiment [14], in [15], in experiment [16] and in experiment [17] was inactive.

On to `O=C(O)C(F)(F)C(F)(F)C(F)(F)OC(F)(C(F)(F)F)C(F)(F)F`, for which the compound was classed as inactive in experiment [18], in experiment [2], in [19], in experiment [4], in [5] and in experiment [6]. Further, the outcome in experiment [7], in experiment [8], in experiment [9], in [10], in experiment [11] and in experiment [12] was inactive. The result in [13], in [14], in experiment [15], in [16] and in experiment [17] was inactive. Besides, in [13], the AC50 is 37 µM (active).

Consider `CCCCCCCCCCCCCCCCC`, for which the compound was called inactive in experiment [1] and in experiment [19].

With `CCc1ccc(C)nc1`, in experiment [18], the compound was classed as inactive.

`N#CCCOCCC#N`: the result in experiment [18], in [2] and in experiment [3] was inactive.

Take `NC(=O)C(F)(F)C(F)(F)C(F)(F)C(F)(F)C(N)=O`: the call in experiment [1], in [3], in [4], in [5], in [6] and in [7] was inactive. Also, the result in experiment [8], in [9], in [11], in [12], in experiment [13] and in [14] was inactive. Further, the result in [15], in experiment [20], in experiment [16] and in [17] was inactive.

As to `CCCCCCCC/C=C\CCCCCCCC(=O)N(C)CC(=O)O`, the compound was classed as inactive in experiment [18], in experiment [2], in [19] and in [3].

For the compound `CCCCC(CC)COC(=O)c1ccc(N(C)C)cc1` (configuration not stated), the call in experiment [1], in [2], in [3] and in experiment [11] was inactive.

`CCC(C)CO` (configuration not stated): the compound was classed as inactive in [1], in experiment [2] and in experiment [3].

By AC50 is commonly meant the concentration at which the activity in the assay is half-maximal.
